TGFb inhibitor: qHTS for Inhibitors of TGF-b; HepG2 CAGA-GFP TGF-b/SMAD3 reporter, GFP fluorescence, 18 h; TGF-beta stimulated, 500 pg/mL final; Potency, µM (series often up to 46.1 µM), for inactives: at the top dose activity, negative = inhibition, actives largely listed as inhibitors; actives 1.2% (n = 410,000); note: potency is the fitted concentration of half-maximal effect; % is set by controls: 0 for no effect and ±100 for the full control effect; nearly all actives have a fitted effect of over 65% in size
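Smad-responsive CAGA-GFP expression was quantified in HEPG2 cells exposed to compounds and 500 pg/mL final TGF-beta for 18 h at 37 degrees C; unstimulated wells defined full inhibition.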
TDP1 inh: qHTS Assay for Inhibitors of Tyrosyl-DNA Phosphodiesterase (TDP1); Potency, µM (titrated, usually from 130 µM), for inactives: top-dose activity change, negative = inhibition, usual class: inhibitors; actives 0.28% (n = 350,000); Tyrosyl-DNA phosphodiesterase 1 (Homo sapiens), Q9NUW8; recombinant TDP1, AlphaScreen DNA substrate cleavage; AID 485290, 2010; note: potency is the fitted concentration of half-maximal effect; % is set by controls: 0 for no effect and ±100 for the full control effect; nearly all actives have a fitted effect of over 40% in size
Target sequence (Q9NUW8 whole entry, looked up): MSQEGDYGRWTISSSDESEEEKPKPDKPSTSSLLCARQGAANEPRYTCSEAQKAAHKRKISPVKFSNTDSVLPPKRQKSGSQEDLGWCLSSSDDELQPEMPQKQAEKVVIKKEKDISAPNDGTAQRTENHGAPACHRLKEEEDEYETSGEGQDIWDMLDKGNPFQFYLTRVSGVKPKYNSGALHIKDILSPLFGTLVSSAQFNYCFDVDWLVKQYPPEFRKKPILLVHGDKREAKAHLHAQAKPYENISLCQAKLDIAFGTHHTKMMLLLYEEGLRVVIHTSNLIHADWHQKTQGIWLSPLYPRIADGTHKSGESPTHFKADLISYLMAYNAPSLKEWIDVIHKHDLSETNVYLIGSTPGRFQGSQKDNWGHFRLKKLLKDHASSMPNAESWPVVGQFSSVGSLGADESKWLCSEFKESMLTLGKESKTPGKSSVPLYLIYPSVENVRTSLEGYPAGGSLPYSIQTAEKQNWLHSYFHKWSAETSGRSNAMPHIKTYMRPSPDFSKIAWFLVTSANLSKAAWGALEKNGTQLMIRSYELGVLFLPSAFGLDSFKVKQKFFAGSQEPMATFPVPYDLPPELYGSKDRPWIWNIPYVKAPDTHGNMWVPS
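Signal: AlphaScreen proximity between streptavidin donor and anti-FITC acceptor beads on intact substrate. Reaction: Tdp1 1 nM, substrate 15 nM final, 5 min RT after 15 min compound preincubation.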
IL-1B inflam inh: qHTS for Inhibitors of Inflammasome Signaling: IL-1-beta AlphaLISA Primary Screen; AID 743279, 2014; activity change, % at 57.5 µM; THP-1 LPS/ATP IL-1B secretion, AlphaLISA, 16 h; stronger effect = lower value; actives 4.7% (n = 360,000); in the data active = activity change below about -50%; inconclusive = mostly about -30% to -49%; note: % is set by controls: 0 for no effect and ±100 for the full control effect
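Secreted IL-1B measured by AlphaLISA bead assay after 16 h compound exposure of THP-1 cells; compounds (final up to 57.5 uM) added 1 h before LPS (250 ng/mL) and ATP (1.25 mM) stimulation; lower signal means less secretion.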
TDP1 cell noCPT: qHTS for Inhibitors of human tyrosyl-DNA phosphodiesterase 1 (TDP1): qHTS in cells in absence of CPT; actives 15% (n = 420,000); Potency, µM (titrated, usually from 46.2 µM), without a hit: at the top dose activity change, negative = growth inhibition, usual class: inhibitors; DT40 Tdp1-/- hTDP1 cells, no CPT, ATP luminescence, 48 h; note: potency is the fitted concentration of half-maximal effect; % is set by controls: 0 for no effect and ±100 for the full control effect; nearly all actives have a fitted effect of over 55% in size
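Readout: luminescence from CellTiter-Glo after 30 min in the dark at RT. Cells: DT40 Tdp1-/- with stable hTDP1, 400/well. Exposure: compounds alone, ≥48 hr, 37 °C.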
DT40 TDP1 CPT: qHTS for Inhibitors of human tyrosyl-DNA phosphodiesterase 1 (TDP1): qHTS in cells in presence of CPT; chicken DT40 Tdp1-/-;hTDP1 cells + 20 nM CPT, ATP luminescence, 48 h; actives 12% (n = 420,000); Potency, µM (highest dose often 46.2 µM), without a hit: at the highest dose activity change, negative = growth inhibition, hits mostly inhibitors; note: potency is the fitted concentration of half-maximal effect; % is set by controls: 0 for no effect and ±100 for the full control effect; nearly all actives have a fitted effect of over 55% in size
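Chicken DT40 Tdp1-/- cells stably complemented with human TDP1 were seeded at 400 cells/well in medium containing 20 nM camptothecin, exposed to pin-transferred compounds, and grown at 37 °C for at least 48 hr. Viability was read as ATP luminescence.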
HepG2 viability: qHTS for Inhibitors of TGF-b: Cytotox Counterscreen | HepG2 CAGA-GFP viability, ATP luminescence, 18 h | Potency, µM (doses to about 46.1 µM), inactives show at the highest dose activity change, negative = cytotoxicity, actives largely listed as cytotoxic | actives 0.76% (n = 410,000) | AID 588856, 2011; note: potency is the fitted concentration of half-maximal effect
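CellTiter-Glo luminescence gave cytotoxicity after 18 hours at 37 degrees C. The cells were HepG2 CAGA-GFP in 1% FBS DMEM, stimulated with 500 pg/mL TGF-beta after compound addition. %Activity was normalised to no-cell wells (complete cell-killing) and DMSO (no toxicity), and curves were fitted and classified.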
Starred values were filed as active, the others as inactive; ! = not active in a repeat; [ ] = dose if it differs, or a comment. Shown are actives, neighbours in structure and some others; about 19% of the full set was active somewhere. Unless noted, calls come from the whole dose curve; as a rule, active = well fitted curve in the direction sought with a large enough effect; inconclusive = small, poorly fitted or top-dose-only effect, or another doubt; inactive = no such curve, though single readings can be large; an effect the other way counts as inactive or inconclusive.

`COc1ccc(-c2cnnc(N/N=C/c3ccc(-c4ccc([N+](=O)[O-])cc4)o3)n2)cc1` gave TGFb inhibitor -14%, TDP1 inh 7%, IL-1B inflam inh 54, TDP1 cell noCPT 1.5µM*, DT40 TDP1 CPT 1.2µM* and HepG2 viability 1%.
CCCCCCCCCCCCCCCCCCOP(=O)([O-])OC1CC[N+](C)(C)CC1 was read as TDP1 cell noCPT 6%[21.1 µM] and DT40 TDP1 CPT 4%[21.1 µM].
For CCOC(=O)c1cc(-c2ccccc2)n(-c2cccc(C(=O)Nc3cccc(F)c3)c2)c1C the results were TGFb inhibitor inconclusive, TDP1 inh 6%, TDP1 cell noCPT inconclusive, DT40 TDP1 CPT -110% and HepG2 viability -36%.
Screening CC1=C(c2ccc(C)cc2)S(=O)(=O)N(Cc2ccc(C(=O)Nc3ccc(C)c(F)c3)cc2)C1=O returned TGFb inhibitor inconclusive, TDP1 inh 6%, TDP1 cell noCPT inconclusive, DT40 TDP1 CPT 26µM* and HepG2 viability -11%.
Screening NC(=O)c1ccc2nc(NC(=O)c3ccc(N)cc3)sc2c1 returned TGFb inhibitor 2%, TDP1 inh 79µM*, IL-1B inflam inh 90, TDP1 cell noCPT inconclusive, DT40 TDP1 CPT inconclusive and HepG2 viability -22%.
For COc1ccc(OC)c(NC(=O)CSC2=Nc3ccccc3C3=NC(CCC(=O)NCc4ccccc4)C(=O)N23)c1 (centres undefined) the results were TGFb inhibitor inconclusive, TDP1 inh 0%, TDP1 cell noCPT inconclusive, DT40 TDP1 CPT inconclusive and HepG2 viability -28%.
`CC1Cc2ccccc2N1S(=O)(=O)c1cnc(Cl)c(Br)c1` (centres undefined) gave TGFb inhibitor -1%, TDP1 inh 1%, IL-1B inflam inh -70*, TDP1 cell noCPT inconclusive, DT40 TDP1 CPT inconclusive and HepG2 viability 3%.
`O=C(Nc1ccc(N2CCN(C(=O)c3cccs3)CC2)c(Cl)c1)c1ccco1` gave TGFb inhibitor -7%, TDP1 inh 7%, IL-1B inflam inh inconclusive, TDP1 cell noCPT 15µM*, DT40 TDP1 CPT inconclusive and HepG2 viability -14%.
For O=C1CCCc2[nH]c(=O)c(C(=O)NCc3ccccc3)cc21 the results were TGFb inhibitor 5%, TDP1 cell noCPT -19%, DT40 TDP1 CPT -19% and HepG2 viability -24%.
Screening c1ccc2c(c1)Sc1ccccc1N2CCN1CCCC1 returned TDP1 inh 12%, TDP1 cell noCPT inconclusive and DT40 TDP1 CPT inconclusive.
For COc1ccc(Br)cc1S(=O)(=O)N1CCCC1 the results were TGFb inhibitor 2%, TDP1 inh 6%, IL-1B inflam inh -4, TDP1 cell noCPT 8.2µM*, DT40 TDP1 CPT 9.2µM* and HepG2 viability 1%.
For Cc1nnc2ccc(Oc3ccc(-c4ccccc4)cc3)nn12 the results were TGFb inhibitor -5%, TDP1 inh 0%, IL-1B inflam inh -6, TDP1 cell noCPT inconclusive, DT40 TDP1 CPT 13µM* and HepG2 viability -27%.
O=C(COc1ccccc1[N+](=O)[O-])Nc1ccc(CN2CCOCC2)cc1 was read as TGFb inhibitor 4%, TDP1 inh 5%, IL-1B inflam inh 19, TDP1 cell noCPT -27%, DT40 TDP1 CPT -5% and HepG2 viability 7%.
`COc1ccccc1CNC(=O)c1ccc(C)c(-n2cnc3cccnc32)c1` gave TGFb inhibitor -13%, TDP1 inh 0%, TDP1 cell noCPT inconclusive, DT40 TDP1 CPT inconclusive and HepG2 viability 8%.
For COc1ccc(NS(=O)(=O)c2cccc(C(=O)NC3CCN(Cc4ccccc4)CC3)c2)cc1 the results were TGFb inhibitor inconclusive, TDP1 inh 7%, IL-1B inflam inh -70*, TDP1 cell noCPT inconclusive, DT40 TDP1 CPT 15µM* and HepG2 viability -36%.
For COc1ccc(-c2cc(=O)oc3cc(OCC(=O)Nc4ccc(CCO)cc4)ccc23)cc1 the results were TGFb inhibitor -6%, TDP1 inh -1%, IL-1B inflam inh 64, TDP1 cell noCPT 0.52µM*, DT40 TDP1 CPT 3.7µM* and HepG2 viability -13%.
CNC(=O)COC(=O)/C=C/c1ccco1 was read as TGFb inhibitor -7%, TDP1 inh -2%, IL-1B inflam inh -10, TDP1 cell noCPT 1%, DT40 TDP1 CPT -14% and HepG2 viability -11%.
CC(O)(c1ccccc1)c1nc(-c2ccccc2)cs1 (centres undefined) was read as TGFb inhibitor -27%, IL-1B inflam inh 0, TDP1 cell noCPT inconclusive, DT40 TDP1 CPT 21µM* and HepG2 viability -21%.
For COc1ccccc1N(CC1CO1)S(=O)(=O)c1ccc(C)cc1 (centres undefined) the results were TGFb inhibitor -9%, TDP1 inh 8%, IL-1B inflam inh -16, TDP1 cell noCPT 21µM*, DT40 TDP1 CPT inconclusive and HepG2 viability 2%.
`COc1ccc(CCNC(=O)CCC(=O)N2CCOc3ccc(C)cc32)cc1OC` gave TGFb inhibitor -4%, IL-1B inflam inh -1, TDP1 cell noCPT inconclusive, DT40 TDP1 CPT -16% and HepG2 viability -8%.
For O=C(Nc1ccc2c(c1)CCC2)c1cnn2c1NC(=C1CC1)C=C2C(F)F the results were TGFb inhibitor -3%, TDP1 cell noCPT inconclusive, DT40 TDP1 CPT inconclusive and HepG2 viability -4%.
Cc1ccccc1OCc1nc2ccccc2n1C was read as TGFb inhibitor -28%, IL-1B inflam inh 2, TDP1 cell noCPT inconclusive, DT40 TDP1 CPT inconclusive and HepG2 viability 8%.
`COc1ccc(Cl)cc1C1CC(=O)Nc2cc3c(cc21)OCCO3` (centres undefined) gave TGFb inhibitor inconclusive, TDP1 inh 5%, TDP1 cell noCPT 0.37µM*, DT40 TDP1 CPT 0.65µM* and HepG2 viability 7%.
For CCCCCCSc1cccc(-c2nc3cc(C)ccn3c2NCc2ccccc2)c1 the results were TGFb inhibitor inconclusive, TDP1 inh 2%, IL-1B inflam inh -84*!, TDP1 cell noCPT 13µM*, DT40 TDP1 CPT 13µM* and HepG2 viability -38%.
